This note sets out measurements from paper PMC12864922, “TDP-43 directly inhibits mRNA accumulation in neurites through modulation of mRNA stability”.

Whole data set: some 9,900 sequences, median “r (bound/input frequency ratio)” near 0.7, cut for the highest 2% near 6.5. This excerpt belongs to a sample that is enriched for the highest values.

Sequences and labels used below:
B1: ENSMUSG00000043670.73|Diras1 (ssRNA)
RNA: GGGAGUUCUACAGUCCGACGAUCGCUUCGAUAUCCGCAUGCUAACACACUGGAGGUUUGAUCCCUGUGGAUCUGAAAACAGGGACCUGGCUAAGGAACUGCUCAUCCCAGUCAGGCCCAGAGAGGUUACCUUGCCUCUCCAUCUCUGUCCCUGUGUGCCCAGCCAUGCCCACUGUCCCUGUCCCUCACAUUCUAUCACUGUGACCUCUGGGGAGUGCCCAUUGACCUCAUCUUCCUUCACUAAUAUCUUAUUUCUUUCACCUGAUCCUGUCCUUUCCCCGUGACCUCUGACCUGUGGCCUUCCCUCUUGCGGUCGCACUAGUGUGGAAUUCUCGGGUGUCAAGG
B2: ENSMUSG00000004113.197|Cacna1b|112:116 (ssRNA)
RNA: GGGAGUUCUACAGUCCGACGAUCGCUUCGAUAUCCGCAUGCUACCUCUGCUCAACCAAGUGCCUGAUCUCUGGCUCUGAGCAUCGUGGAUGAGGUACGGCCUCAGGAAGCAUCGGGUGGAUUGGGUGGGAGCUGCUCAGAGCAGCACGGGGGCUACACACUUAGGGACAUUGACAGUGUCCAUCAGCAUGUCAGAGAAGCAGCUGUAGUGCCCGUGUUUCUCCCUGAGUCAUGGGUUCUGAAGAAGCCAGAGCGGCACAAUGCGUGCUUGCAUGAGGCACUUUCAGCCUUUUUAAAUCUGACUCUCUUGCGGUCGCACUAGUGUGGAAUUCUCGGGUGUCAAGG
B3: ENSMUSG00000090935.575|Synj2bp (ssRNA)
RNA: GGGAGUUCUACAGUCCGACGAUCGCUUCGAUAUCCGCAUGCUAAUUCAAAUUUUAUGUUUCUUAUAGACUGACUCAAAUAUUCCUACCACCUUAAAAUUAUAUAUGAUGCACCUACCACAUAAAUUAUAAUGUUUAAUGUUUUGAAAAUGGAUUAUAGGUAUUUUUAAGUUUUCAUAAAGUAUUUCUUAUAUUUGUCAUUGUGAAUUAUAUGUAAUUCUAAUAGACACUGUUUGCUUCAGUUGUUUUUGUUUCCUUUUCCUACAGUUUUCUGUGUGGGUGAUUUCAUUUAAUUAAUUGGACAGCUCUUGCGGUCGCACUAGUGUGGAAUUCUCGGGUGUCAAGG
B4: ENSMUSG00000028439.180|Fam219a (ssRNA)
RNA: GGGAGUUCUACAGUCCGACGAUCGCUUCGAUAUCCGCAUGCUAUGUGUGUGUGCCUGUGUGUGUGCGUGUGCGUGUGUGUAUGUGUGUGCGUGUGUGUGUGUGUGUGUUGUACCCGAGUGUGUGUUGAGCCUAUCUGUCCAGGGAACCAGAUUGGUGUCCGAGAUGAGGAAAUGGCUGUGGCCUGGGAAAUCAGUGAGAGGCCGCUUGGGAAUGAGAAUGCAGUGGACUGAAAGCACAGCCUGGCCAUCUGGAACCUGGGUUCUGGUCCCAGCCUCGGCAUUCUCCCUGAGCUCCUAAGCAAUCUCUUGCGGUCGCACUAGUGUGGAAUUCUCGGGUGUCAAGG
B5: ENSMUSG00000028439.177|Fam219a (ssRNA)
RNA: GGGAGUUCUACAGUCCGACGAUCGCUUCGAUAUCCGCAUGCUAUAUGCACAUGUGUGUGCAUGUGUGUGUGCCUGUGUGUGUGCGUGUGCGUGUGUGUAUGUGUGUGCGUGUGUGUGUGUGUGUGUUGUACCCGAGUGUGUGUUGAGCCUAUCUGUCCAGGGAACCAGAUUGGUGUCCGAGAUGAGGAAAUGGCUGUGGCCUGGGAAAUCAGUGAGAGGCCGCUUGGGAAUGAGAAUGCAGUGGACUGAAAGCACAGCCUGGCCAUCUGGAACCUGGGUUCUGGUCCCAGCCUCGGCAUUCUCCUCUUGCGGUCGCACUAGUGUGGAAUUCUCGGGUGUCAAGG
B6: ENSMUSG00000028439.179|Fam219a (ssRNA)
RNA: GGGAGUUCUACAGUCCGACGAUCGCUUCGAUAUCCGCAUGCUAUGUGCAUGUGUGUGUGCCUGUGUGUGUGCGUGUGCGUGUGUGUAUGUGUGUGCGUGUGUGUGUGUGUGUGUUGUACCCGAGUGUGUGUUGAGCCUAUCUGUCCAGGGAACCAGAUUGGUGUCCGAGAUGAGGAAAUGGCUGUGGCCUGGGAAAUCAGUGAGAGGCCGCUUGGGAAUGAGAAUGCAGUGGACUGAAAGCACAGCCUGGCCAUCUGGAACCUGGGUUCUGGUCCCAGCCUCGGCAUUCUCCCUGAGCUCCUACUCUUGCGGUCGCACUAGUGUGGAAUUCUCGGGUGUCAAGG
B7: ENSMUSG00000028439.178|Fam219a (ssRNA)
RNA: GGGAGUUCUACAGUCCGACGAUCGCUUCGAUAUCCGCAUGCUACAUGUGUGUGCAUGUGUGUGUGCCUGUGUGUGUGCGUGUGCGUGUGUGUAUGUGUGUGCGUGUGUGUGUGUGUGUGUUGUACCCGAGUGUGUGUUGAGCCUAUCUGUCCAGGGAACCAGAUUGGUGUCCGAGAUGAGGAAAUGGCUGUGGCCUGGGAAAUCAGUGAGAGGCCGCUUGGGAAUGAGAAUGCAGUGGACUGAAAGCACAGCCUGGCCAUCUGGAACCUGGGUUCUGGUCCCAGCCUCGGCAUUCUCCCUGAGCUCUUGCGGUCGCACUAGUGUGGAAUUCUCGGGUGUCAAGG
B8: ENSMUSG00000043670.57|Diras1|205:210 (ssRNA)
RNA: GGGAGUUCUACAGUCCGACGAUCGCUUCGAUAUCCGCAUGCUACCUGCCUCUUCACACCUCCAUAGCUUCAUCCUUUGCAGACCUCUCCCUCUAUAUCUCUUUGCUCCCCCACCCCCAUUCUAUCUGCACCCCACAACCACACACUGGAGGUUUGAUCCCUGUGGAUCUGAAAACAGGGACCUGGCUAAGGAACUGCUCAUCCCAGUCAGGCCCAGAGAGGUUACCUUGCCUCUCCAUCUCUGUCCCACACACCCCAGCCAUGCCCACUGUCCCUGUCCCUCACAUUCUAUCACUGUGACCUCCUCUUGCGGUCGCACUAGUGUGGAAUUCUCGGGUGUCAAGG
B9: ENSMUSG00000032194.139|Kank2 (ssRNA)
RNA: GGGAGUUCUACAGUCCGACGAUCGCUUCGAUAUCCGCAUGCUAGGAAAUGACCAACUUACAAGAAGUUAUGCUGACCUCCCUGUUCCCCACGGGGAGUGCUUGGCAGAGGAGACUACUUCUAGAAAUACUUUCAGACCUACAGACAAAAAAGAAAAAAGGCCAUUCCGGAGUGACUCCCAGCAUCACAGCCCAGAACCUCCUCCUCAAAGGAGAGUAAACAGAGACUGUGAUACUGACCAAGUACAGGCGCUCGCUAUGAAGCCCAUAUGUUCCUGAUUAAGAGCUGGCUGGCCUCAGAGCACCUCUUGCGGUCGCACUAGUGUGGAAUUCUCGGGUGUCAAGG
B10: ENSMUSG00000004113.476|Cacna1b|225:230 (ssRNA)
RNA: GGGAGUUCUACAGUCCGACGAUCGCUUCGAUAUCCGCAUGCUAAGAGAGAGAGAUCCAGUCAUGCAACACAAAUGGGAUCUACUUUUAAACAACAGUCCUUUGACUAGUUUGCUGCCUGAAUAAUAUUUACAAACUAAACUUUGGAUUCUGCUCUUGUUUCUACAAUGAUUUUUUGUAUAAAGCAAAGUCCUUGGAUUAAAUAAAAACAACCCAAAAAAAAAAUCAAAAUCAAAACCCAGGAUGCAACUGGGUGAUACCUGAGGACACACACACUCAGUGCGUCGGUGGAGAGGGUAUACUGCCUCUUGCGGUCGCACUAGUGUGGAAUUCUCGGGUGUCAAGG
B11: ENSMUSG00000090935.398|Synj2bp (ssRNA)
RNA: GGGAGUUCUACAGUCCGACGAUCGCUUCGAUAUCCGCAUGCUAAAUUUCCUUCUUUUCAGUAAAUUGGCCAGACUAUUAUUUUGACAUAAGAUUAUGAAGAGUUUUCCCGACAGUCUAGCAGUCACUUAACAGAUGUUGAUUGCACAUUAGUUUUGUCAGGACACCUUUAUAAAAAGAGAAAUGCACAUAUUUCAUCCAAAGGGACAUUGUGGUUACAGUUAGGAAGGAAACCCUUAAAAUGGAGUUAGUUAUCUAAGUGUAAGUUGUUUAUAUUACAGACAGCAAAAGAAAAUAGCUCCUGACUCUUGCGGUCGCACUAGUGUGGAAUUCUCGGGUGUCAAGG
B12: ENSMUSG00000043670.39|Diras1 (ssRNA)
RNA: GGGAGUUCUACAGUCCGACGAUCGCUUCGAUAUCCGCAUGCUAGCUCCUGCUCCUUCUCCCCCUCCUUCCUUCCUUUGCCUUGCCCCUCCCUCCUCCAUCUCUCUUCCCUCUUCCUGUCCCCACCAGCCUACAGUAAGGUUGGGCUCCAUCCCUGCCUCUUCACACCUCCAUAGCUUCAUCCUUUGCAGACCUCUCCCUCUAUAUCUCUUUGCUCCCCCACCCCCAUUCUAUCUGCACCCCACAACCACACACUGGAGGUUUGAUCCCUGUGGAUCUGAAAACAGGGACCUGGCUAAGGAACUCUCUUGCGGUCGCACUAGUGUGGAAUUCUCGGGUGUCAAGG
B13: ENSMUSG00000061578.1409|Ksr2 (ssRNA)
RNA: GGGAGUUCUACAGUCCGACGAUCGCUUCGAUAUCCGCAUGCUAGGACCUCAGGCCCACUGUUUUCUCCAUGUCUGUCUGUACUGACUGUUGCAGAAUGAGCUGAUGUAUGAUCUUGAUUCUCCAUUUUCCUUCUGGACCACAUGUCUCUUCCUUUUCCUUUUUAGAUCUGUCUUGCUCUCUGUCUCUCUCACUCAUUGCCAACAUGUUGCUGGGAAAGAAUAUUUGAUUUAGAUGCCAAUCAGGAAGGCAAGUAGGAUGGAUGGAUGAGUGAGUGGAUAGGUAGGUAUAUAAAUGGAUGGAUGCUCUUGCGGUCGCACUAGUGUGGAAUUCUCGGGUGUCAAGG

The target in the experiment is TDP-43 (Homo sapiens, UniProt Q13148 1-414). Briefly: RNA Bind-n-Seq with designed 260-mer pool; 25 mM Tris-HCl, 150 mM KCl, 3 mM MgCl2, BSA (printed 500 mg/mL), 20 units/mL SUPERase IN; pH not stated; 500 nM RNA pool, 1 h, 4 C; TDP-43 5, 50, 500 nM; high values mean tight binding. The note with it: protein: recombinant; tags: SBP (GST cleaved off with PreScission; pGEX-GST-SBP). The method in brief: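 In 25 mM Tris-HCl, 150 mM KCl, 3 mM MgCl2, BSA and SUPERase IN, 500 nM of an in vitro-transcribed 260-nt 3′ UTR oligo pool was incubated for 1 h at 4 °C with SBP-tagged TDP-43 (5, 50 or 500 nM) captured on streptavidin beads. RNA remaining after washes was biotin-eluted, reverse transcribed, PCR-amplified and sequenced. Binding, R, is the bound-sample abundance of each oligo, normalized to mapped reads, divided by its abundance in input. Each duplicate used a separate, independent protein batch.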
Sequence of TDP-43 (Q13148 whole entry): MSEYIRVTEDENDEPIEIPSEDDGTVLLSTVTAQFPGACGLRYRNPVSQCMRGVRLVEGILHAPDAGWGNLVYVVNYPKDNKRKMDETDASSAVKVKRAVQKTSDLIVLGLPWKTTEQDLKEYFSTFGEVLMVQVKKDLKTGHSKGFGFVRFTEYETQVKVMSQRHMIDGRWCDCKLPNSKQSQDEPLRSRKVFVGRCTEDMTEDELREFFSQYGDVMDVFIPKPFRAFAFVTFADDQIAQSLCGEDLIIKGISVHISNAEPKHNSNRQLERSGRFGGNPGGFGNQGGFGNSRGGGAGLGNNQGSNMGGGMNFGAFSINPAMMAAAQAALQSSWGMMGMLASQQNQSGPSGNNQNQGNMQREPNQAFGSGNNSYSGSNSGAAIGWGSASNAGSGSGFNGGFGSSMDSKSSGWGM
For the molecule B1, the binding signal was 2.54 R (bound/input frequency ratio).

Turning to B2, the binding signal is 0.691 R (bound/input frequency ratio).

For B3, the binding signal was 0.0736 R (bound/input frequency ratio).

With B4, the binding signal is 5.95 R (bound/input frequency ratio).

Turning to B5, the binding signal was 8.05 R (bound/input frequency ratio).

For the molecule B6, the binding signal is 7.2 R (bound/input frequency ratio).

As for B7, the binding signal was 9.43 R (bound/input frequency ratio).

Consider B8, for which the binding signal is 2.63 R (bound/input frequency ratio).

In the case of B9, the binding signal was 0.307 R (bound/input frequency ratio).

On to B10, for which the binding signal was 0.46 R (bound/input frequency ratio).

In the case of B11, the binding signal is 0.033 R (bound/input frequency ratio).

Take B12: the binding signal was 5.05 R (bound/input frequency ratio).

For B13, the binding signal was 1.55 R (bound/input frequency ratio).
